Laboratory results taken from PubChem BioAssay AID1159580 (chemical genetic matrix, 2015).
About 2,000 (36%) of roughly 5,500 compounds were called active. About 18% were inconclusive and are not listed. Cut-off read from the data, not from the text of the source: active = normalized growth mostly below about 0.91 (no sharp cut-off); inconclusive = no clear call, values can overlap the other calls; inactive = mostly above about 0.92. The list shows a part of the results.

Test: chemical genetic growth profiling, strain panel (AID 1159580);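 note: tested at 20 µM; growth read once vehicle control cultures reached saturation at 30 °C; 1 = growth at the plate median or of vehicle wells; lower values mean less growth of the strain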
Conditions: growth OD

Measured: normalized growth

CC1(C)S[C@@H]2[C@H](NC(=O)[C@H](N)c3ccccc3)C(=O)N2[C@H]1C(=O)O
inactive: S. cerevisiae deletion strains, locus YJR043C, strain POL32, stronger effect = lower value 1 | S. cerevisiae deletion strains, locus YJR066W, strain TOR1, stronger effect = lower value 0.981 | S. cerevisiae deletion strains, locus YKL009W, strain mrt4, stronger effect = lower value 1.01 | S. cerevisiae deletion strains, locus YKL068W, stronger effect = lower value 1 | S. cerevisiae deletion strains, locus YKL085W, strain MDH1 (second series), stronger effect = lower value 1.01 | S. cerevisiae deletion strains, locus YKL085W, strain MDH1, stronger effect = lower value 1.01 | S. cerevisiae deletion strains, locus YKL160W, strain elf1, stronger effect = lower value 0.93 | S. cerevisiae deletion strains, locus YKL190W, strain CNB1, stronger effect = lower value 1.01 | S. cerevisiae deletion strains, locus YKR001C, strain vps1, stronger effect = lower value 0.991 | S. cerevisiae deletion strains, locus YKR026C, strain gcn3, stronger effect = lower value 0.972 | S. cerevisiae deletion strains, locus YKR091W, strain srl3, stronger effect = lower value 0.962 | S. cerevisiae deletion strains, locus YLL001W, strain dnm1, stronger effect = lower value 1 | S. cerevisiae deletion strains, locus YLL026W, stronger effect = lower value 0.966 | S. cerevisiae deletion strains, locus YLL041C, strain sdh2, stronger effect = lower value 0.976 | S. cerevisiae deletion strains, locus YLR027C, strain aat2, stronger effect = lower value 0.983 | S. cerevisiae deletion strains, locus YLR039C, strain RIC1, stronger effect = lower value 0.993 | S. cerevisiae deletion strains, locus YLR058C, strain SHM2, stronger effect = lower value 1.01 | S. cerevisiae deletion strains, locus YLR102C, strain apc9, stronger effect = lower value 0.997 | S. cerevisiae deletion strains, locus YLR113W, strain HOG1, stronger effect = lower value 1.04 | S. cerevisiae deletion strains, locus YLR221C, strain rsa3, stronger effect = lower value 1.02 | S. cerevisiae deletion strains, locus YLR258W, strain gsy2, stronger effect = lower value 0.981 | S. cerevisiae deletion strains, locus YLR262C, strain YPT6 (second series), stronger effect = lower value 0.983 | S. cerevisiae deletion strains, locus YLR262C, strain YPT6, stronger effect = lower value 1.08 | S. cerevisiae deletion strains, locus YLR268W, strain sec22, stronger effect = lower value 1.01 | S. cerevisiae deletion strains, locus YLR320W, strain mms22, stronger effect = lower value 1 | S. cerevisiae deletion strains, locus YLR330W, strain CHS5, stronger effect = lower value 1.01 | S. cerevisiae deletion strains, locus YLR342W, strain FKS1 (second series), stronger effect = lower value 1.01 | S. cerevisiae deletion strains, locus YLR342W, strain FKS1, stronger effect = lower value 0.985 | S. cerevisiae deletion strains, locus YLR357W, strain rsc2, stronger effect = lower value 0.928 | S. cerevisiae deletion strains, locus YLR370C, strain arc18, stronger effect = lower value 0.951 | S. cerevisiae deletion strains, locus YLR371W, strain rom2, stronger effect = lower value 1 | S. cerevisiae deletion strains, locus YLR384C, strain iki3, stronger effect = lower value 0.97 | S. cerevisiae deletion strains, locus YLR418C, strain cdc73, stronger effect = lower value 0.998 | S. cerevisiae deletion strains, locus YML016C, strain PPZ1, stronger effect = lower value 1.01 | S. cerevisiae deletion strains, locus YML032C, strain rad52, stronger effect = lower value 0.994 | S. cerevisiae deletion strains, locus YML120C, strain ndi1, stronger effect = lower value 0.995 | S. cerevisiae deletion strains, locus YML124C, strain tub3, stronger effect = lower value 1 | S. cerevisiae deletion strains, locus YMR058W, strain fet3, stronger effect = lower value 0.968 | S. cerevisiae deletion strains, locus YMR078C, strain ctf18, stronger effect = lower value 1.01 | S. cerevisiae deletion strains, locus YMR125W, strain sto1, stronger effect = lower value 0.964 | S. cerevisiae deletion strains, locus YMR129W, stronger effect = lower value 0.967 | S. cerevisiae deletion strains, locus YMR205C, strain PFK2, stronger effect = lower value 0.993 | S. cerevisiae deletion strains, locus YMR223W, strain ubp8, stronger effect = lower value 1.01 | S. cerevisiae deletion strains, locus YMR231W, strain pep5, stronger effect = lower value 0.985 | S. cerevisiae deletion strains, locus YMR307W, strain GAS1, stronger effect = lower value 0.926 | S. cerevisiae deletion strains, locus YNL067W, strain RPL9B, stronger effect = lower value 1.02 | S. cerevisiae deletion strains, locus YNL071W, strain lat1, stronger effect = lower value 0.977 | S. cerevisiae deletion strains, locus YNL128W, strain TEP1, stronger effect = lower value 1.03 | S. cerevisiae deletion strains, locus YNL183C, strain NPR1, stronger effect = lower value 0.975 | S. cerevisiae deletion strains, locus YNL209W, strain ssb2, stronger effect = lower value 0.956 | S. cerevisiae deletion strains, locus YNL233W, strain BNI4, stronger effect = lower value 1.01 | S. cerevisiae deletion strains, locus YNL248C, strain rpa49, stronger effect = lower value 0.907 | S. cerevisiae deletion strains, locus YNL250W, strain rad50, stronger effect = lower value 0.998 | S. cerevisiae deletion strains, locus YNL271C, strain bni1, stronger effect = lower value 1.03 | S. cerevisiae deletion strains, locus YNL298W, strain CLA4, stronger effect = lower value 1.01 | S. cerevisiae deletion strains, locus YNL307C, strain MCK1, stronger effect = lower value 1 | S. cerevisiae deletion strains, locus YNL322C, strain KRE1 (second series), stronger effect = lower value 0.97 | S. cerevisiae deletion strains, locus YNR049C, strain mso1, stronger effect = lower value 0.946 | S. cerevisiae deletion strains, locus YNR052C, strain pop2, stronger effect = lower value 1 | S. cerevisiae deletion strains, locus YOL006C, strain TOP1, stronger effect = lower value 1.04 | S. cerevisiae deletion strains, locus YOL012C, strain htz1 0.815 | S. cerevisiae deletion strains, locus YOL147C, strain pex11, stronger effect = lower value 1.01 | S. cerevisiae deletion strains, locus YOR001W, strain rrp6, stronger effect = lower value 1 | S. cerevisiae deletion strains, locus YOR061W, strain CKA2, stronger effect = lower value 1.02 | S. cerevisiae deletion strains, locus YOR069W, strain VPS5, stronger effect = lower value 1.01 | S. cerevisiae deletion strains, locus YOR070C, strain gyp1, stronger effect = lower value 0.981 | S. cerevisiae deletion strains, locus YOR080W, strain dia2, stronger effect = lower value 0.959 | S. cerevisiae deletion strains, locus YOR083W, strain WHI5, stronger effect = lower value 0.917 | S. cerevisiae deletion strains, locus YOR106W, strain vam3, stronger effect = lower value 0.914 | S. cerevisiae deletion strains, locus YOR136W, strain idh2, stronger effect = lower value 0.995 | S. cerevisiae deletion strains, locus YOR144C, strain elg1, stronger effect = lower value 0.998 | S. cerevisiae deletion strains, locus YOR184W, strain ser1, stronger effect = lower value 0.999 | S. cerevisiae deletion strains, locus YOR231W, strain MKK1, stronger effect = lower value 1.02 | S. cerevisiae deletion strains, locus YOR265W, strain rbl2, stronger effect = lower value 0.962 | S. cerevisiae deletion strains, locus YOR270C, strain vph1, stronger effect = lower value 0.951 | S. cerevisiae deletion strains, locus YOR290C, strain snf2, stronger effect = lower value 0.92 | S. cerevisiae deletion strains, locus YOR316C, strain cot1, stronger effect = lower value 1 | S. cerevisiae deletion strains, locus YPL051W, strain arl3, stronger effect = lower value 0.947 | S. cerevisiae deletion strains, locus YPL055C, strain LGE1, stronger effect = lower value 1.02 | S. cerevisiae deletion strains, locus YPL078C, strain atp4, stronger effect = lower value 0.953 | S. cerevisiae deletion strains, locus YPL106C, strain sse1, stronger effect = lower value 0.976 | S. cerevisiae deletion strains, locus YPL240C, strain hsp82, stronger effect = lower value 0.974 | S. cerevisiae deletion strains, locus YPL256C, strain CLN2, stronger effect = lower value 1.05 | S. cerevisiae deletion strains, locus YPR119W, strain clb2, stronger effect = lower value 1.01 | S. cerevisiae deletion strains, locus YPR141C, strain kar3, stronger effect = lower value 1 | S. cerevisiae deletion strains, locus YPR163C, strain tif3, stronger effect = lower value 0.999 | S. cerevisiae deletion strains, locus YPR167C, strain met16, stronger effect = lower value 1.02 | S. cerevisiae deletion strains, strain wtn01, stronger effect = lower value 1.01 | S. cerevisiae strains, strain wild type, stronger effect = lower value 1.02
